Screening results from PubChem BioAssay.
GDH-TPI inh = GDH-TPI coupled enzyme inhibition counter-screen; GDH-TPI coupled enzyme counterscreen, NADH absorbance; inhibition, % at 4.8 µM; actives 1.2% (n = 360,000); AID 588335; in the data active means inhibition above about 30%;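 further: 0% = DMSO wells and 100% = wells lacking the enzyme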
PrPC surface inh = cell surface PrPC inhibition, primary TR-FRET screen; P04156; TR-FRET read-out; inhibition, % at 13.8 µM; actives 0.43% (n = 370,000); in the data active means inhibition above about 24%; further: 0% = median of the test wells and 100% = reference compound wells
FBA Mtb inh = inhibits M. tuberculosis FBA enzyme; inhibition, % at 1 µM; P9WQA3; actives 2.3% (n = 360,000); purified M. tuberculosis FBA, fluorescence read-out; in the data active means inhibition above about 27%;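 further: 0% = vehicle and 100% = reference inhibitor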
Target sequence (P9WQA3 whole entry, looked up): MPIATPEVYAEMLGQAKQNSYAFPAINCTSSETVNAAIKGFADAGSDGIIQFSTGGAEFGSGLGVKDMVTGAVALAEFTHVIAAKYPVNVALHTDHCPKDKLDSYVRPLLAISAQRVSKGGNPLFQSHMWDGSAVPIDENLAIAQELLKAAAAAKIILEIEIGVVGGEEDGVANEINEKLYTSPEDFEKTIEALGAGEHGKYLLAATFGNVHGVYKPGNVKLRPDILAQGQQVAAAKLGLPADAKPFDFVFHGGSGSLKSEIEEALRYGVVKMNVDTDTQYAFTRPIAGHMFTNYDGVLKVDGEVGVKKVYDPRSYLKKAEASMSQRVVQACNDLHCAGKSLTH
3CLpro inhibitor = SARS-CoV 3CLpro protease inhibition; P0C6X7; recombinant SARS-CoV 3CLpro, quenched FRET peptide cleavage; inhibition, % at 6 µM; actives 0.14% (n = 290,000); in the data active means inhibition above about 12%
Vc quorum ag = quorum light induction in luxS cqsA deficient V. cholerae. actives 0.16% (n = 350,000). V. cholerae BH1578 lux reporter, luminescence, 6 h. activation, % at 18.7 µM. AID 588436; in the data active means activation mostly above about 9.7%, no sharp cut-off
* hit, by the source's call. An excerpt weighted towards active compounds, which were near 3.9% of everything screened.

What do the screens show for `O=Cc1ccc(OC(=O)C2CC(=O)N(c3ccc(F)cc3)C2)cc1` (stereo not drawn)?
GDH-TPI inh: 31*; PrPC surface inh: 8; FBA Mtb inh: -1; 3CLpro inhibitor: -5; Vc quorum ag: 3

Results for CCOC(=O)c1c(N)n(CC(C)NC(=O)C2CC2)c2nc3ccccc3nc12 (stereo not drawn) ?
3CLpro inhibitor: 4

Results for O=C(NCC1CCCO1)C(=O)N/N=C/c1ccc(O)c(Cl)c1 (stereo not drawn) ?
GDH-TPI inh: 55*; PrPC surface inh: 2; FBA Mtb inh: 3; 3CLpro inhibitor: -2; Vc quorum ag: inactive

Results for O=C(NCc1ccncc1)[C@@H]1CCCN1C(=O)[C@@H]1CCCN1C(=O)c1cccc2ccccc12 ?
PrPC surface inh: 2

Results for CCCNC(=O)c1cc(C2CCCN(C(=O)c3ccc(NC(C)=O)cc3)C2)on1 (stereo not drawn) ?
GDH-TPI inh: 5; PrPC surface inh: 1; FBA Mtb inh: 2; Vc quorum ag: 0

What do the screens show for `COCCCn1c(N)c(C(=O)OCCOC)c2nc3ccccc3nc21`?
GDH-TPI inh: 14; PrPC surface inh: -17; FBA Mtb inh: active; 3CLpro inhibitor: 4; Vc quorum ag: inactive

What do the screens show for `Cc1c(CCC(=O)O)c(=O)n2c([nH]c3ccccc32)c1C#N`?
GDH-TPI inh: 9; PrPC surface inh: 4; FBA Mtb inh: active; 3CLpro inhibitor: 6; Vc quorum ag: 0

Results for O=C(O)C1CC(=O)N(c2ccc(F)cc2)C1 (stereo not drawn) ?
GDH-TPI inh: -7; PrPC surface inh: -3; FBA Mtb inh: 2; 3CLpro inhibitor: -2; Vc quorum ag: -1

What do the screens show for `CC(=O)Nc1ccc2nc(NC(=O)COc3ccccc3C)sc2c1`?
GDH-TPI inh: -4; PrPC surface inh: 0; FBA Mtb inh: 2; 3CLpro inhibitor: -2; Vc quorum ag: inactive

Results for O=C(NCCCN1CCOCC1)c1sc2cc([N+](=O)[O-])ccc2c1Cl ?
GDH-TPI inh: 4; FBA Mtb inh: 54*; 3CLpro inhibitor: 3; Vc quorum ag: 0

Results for Cc1cccc(C2=NN(c3ccc(Br)cc3)[C@@H](C(=O)N3CCOC3=O)[C@@H]2c2ccccc2)c1 ?
GDH-TPI inh: 17; FBA Mtb inh: 28*; Vc quorum ag: inactive

Results for COc1ccc2cc3cc(C(=O)NCCCN4CCOCC4)oc3nc2c1 ?
GDH-TPI inh: 33*; PrPC surface inh: -26; FBA Mtb inh: active; 3CLpro inhibitor: 1; Vc quorum ag: -1

Results for COc1ccccc1CNC(=O)COC(=O)c1ccccc1SCC(=O)N1CCCC1 ?
GDH-TPI inh: -5; PrPC surface inh: -4; FBA Mtb inh: -3; Vc quorum ag: 5

Results for NS(=O)(=O)c1ccc(-c2ccc(C=O)o2)cc1 ?
GDH-TPI inh: 34*; PrPC surface inh: 7; FBA Mtb inh: 5; 3CLpro inhibitor: 2; Vc quorum ag: 0

How did CC(C)CCNC(=O)c1cc2c(s1)-c1ccccc1S(=O)(=O)C2 do in these assays?
GDH-TPI inh: 32*; PrPC surface inh: -4; FBA Mtb inh: 15; 3CLpro inhibitor: 2; Vc quorum ag: 0

What do the screens show for `COc1ccc(C(CC(=O)c2ccc(O)cc2)S(=O)(=O)c2ccc(C)cc2)cc1` (stereo not drawn)?
GDH-TPI inh: 34*; PrPC surface inh: 6; FBA Mtb inh: -1; 3CLpro inhibitor: 3; Vc quorum ag: inactive

Results for O=c1[nH]c(NCCO)nc2c1C1(CCCC1)Cc1ccccc1-2 ?
GDH-TPI inh: 9; PrPC surface inh: 2; FBA Mtb inh: 112*; 3CLpro inhibitor: -1; Vc quorum ag: inactive

How did Cc1ccc(/C=C/C(=O)Nc2cc(S(N)(=O)=O)ccc2O)cc1 do in these assays?
GDH-TPI inh: 18; PrPC surface inh: -1; FBA Mtb inh: 0; 3CLpro inhibitor: 5; Vc quorum ag: 0

What do the screens show for `CCN(CC(=O)Nc1ccc(OC)c(Cl)c1)CC(=O)NC(C)C`?
GDH-TPI inh: 5; PrPC surface inh: -1; FBA Mtb inh: 0; 3CLpro inhibitor: 1; Vc quorum ag: -3

What do the screens show for `CCOC(=O)N1CCN(Cc2nc3cc(NC(=O)CC)ccc3n2C)CC1`?
GDH-TPI inh: 2; PrPC surface inh: 3; FBA Mtb inh: 6; 3CLpro inhibitor: 1; Vc quorum ag: -15

Results for O=C(Cc1c[nH]c2ccccc12)Nc1ccc(Nc2cccnc2)c(-c2ccc(Cl)c(Cl)c2)c1 ?
PrPC surface inh: -2

Results for C=CCN(C(=O)CCC(=O)O)C1CC(=O)N(c2ccc(OCCC)cc2)C1=O (stereo not drawn) ?
GDH-TPI inh: 4; PrPC surface inh: -7; FBA Mtb inh: -2; 3CLpro inhibitor: -2; Vc quorum ag: 0

Results for NC(=S)N=Nc1c(O)[nH]c2ccc(F)cc12 ?
GDH-TPI inh: 28; PrPC surface inh: -43; FBA Mtb inh: 0; 3CLpro inhibitor: 1; Vc quorum ag: -1

What do the screens show for `O=c1oc2cc(O)ccc2cc1S(=O)(=O)c1ccccc1`?
GDH-TPI inh: 15; PrPC surface inh: -14; FBA Mtb inh: active; 3CLpro inhibitor: 2; Vc quorum ag: 1

What do the screens show for `Cc1csc2ncc(C(=O)N3c4ccccc4CC3C)c(=O)n12` (stereo not drawn)?
GDH-TPI inh: 42*; PrPC surface inh: -2; FBA Mtb inh: 5; 3CLpro inhibitor: -4; Vc quorum ag: 0

Results for CCOc1ccc(C2C(C(=O)OC)=CN(CCOC)C=C2C(=O)OC)cc1 ?
GDH-TPI inh: 8; PrPC surface inh: -11; FBA Mtb inh: active; 3CLpro inhibitor: -2; Vc quorum ag: 2

What do the screens show for `CCOc1cc(S(=O)(=O)NCCc2cccc(C)c2)c(OCC)cc1-n1cnnn1`?
GDH-TPI inh: -1; PrPC surface inh: 11; FBA Mtb inh: 40*; 3CLpro inhibitor: -2; Vc quorum ag: inactive

What do the screens show for `CN(Cc1ccccc1)C(=O)CCn1c(=O)c2cccn2c2cccnc21`?
GDH-TPI inh: 7; PrPC surface inh: 6; FBA Mtb inh: 2; 3CLpro inhibitor: 3; Vc quorum ag: 0

How did Cc1ccc(-c2nc3ccccc3n3c(C)nnc23)cc1 do in these assays?
3CLpro inhibitor: 0

What do the screens show for `CC(C)(C)c1ccc(OCC(=O)NCc2ccco2)cc1`?
GDH-TPI inh: 10; PrPC surface inh: 6; FBA Mtb inh: 1; 3CLpro inhibitor: 7; Vc quorum ag: -1

How did CCC1(C)Cc2ccccc2-c2nc(NCCO)[nH]c(=O)c21 (stereo not drawn) do in these assays?
GDH-TPI inh: 16; PrPC surface inh: -3; FBA Mtb inh: 171*; 3CLpro inhibitor: 5

How did CN(CC(=O)Nc1ccc(OC(F)(F)F)cc1)C(=O)Cc1cccs1 do in these assays?
GDH-TPI inh: -2; PrPC surface inh: 2; FBA Mtb inh: 0; Vc quorum ag: -1

Results for Cc1cc(N/N=C/c2ccc(F)cc2)nc(-n2nc(C)cc2C)n1 ?
GDH-TPI inh: 11; PrPC surface inh: 6; FBA Mtb inh: 17; 3CLpro inhibitor: 0; Vc quorum ag: -1

Results for COc1ccc(/C=C(/NC(=O)/C=C/c2ccccc2)C(=O)NCCCCCC(=O)O)cc1 ?
GDH-TPI inh: 32*; PrPC surface inh: 3; FBA Mtb inh: 1; 3CLpro inhibitor: 3; Vc quorum ag: 0
